Out of some 340,000 compounds screened, about 1,000 (0.29%) were called active. The list is a sample of the results. Entries with a potency or affinity are not part of this list. Unmarked numbers belong to inactive results. Cut-off read from the data, not from the text of the source: inconclusive = inhibition above about 27% without an active follow-up result; inactive = below that.
Assay: H1N1 influenza NS1A inhibitors, functional cell based assay (AID 504329)
Settings: percent inhibition, at 12.5 µM, hits give high values
Work on CCCCCCNc1c([N+](=O)[O-])cc(C)cc1[N+](=O)[O-] yielded an inhibition of 28.9%.
In the case of Cc1cc([N+](=O)[O-])c(NCCCCCCO)c([N+](=O)[O-])c1, the inhibition is reported as 11%.
N#Cc1cc(NC2CCCC2)c([N+](=O)[O-])cc1C#N gave an inhibition of 12.5%.
Work on Cc1cc(C(=O)NC2CCCCCCC2)ccc1[N+](=O)[O-] yielded an inhibition of -15.4%.
For CCCn1c2ccccc2c2cnn(CC(=O)NCCCOC)c(=O)c21, the inhibition was 0.78%.
CCN(CC(=O)Nc1c(F)cccc1F)C(=O)CNC(=O)c1ccco1 showed an inhibition of -4.3%.
For CN1c2cccc3cccc(c23)N(C)C1(C)C, the inhibition was 20.9%.
Molecule CN1c2ccccc2N(C)C1(C)c1ccccc1 has an inhibition of 14.4%.
CC(C(c1ccc2c(c1)OCO2)c1c(N)n(C)c(=O)n(C)c1=O)[N+](=O)[O-] (stereo not drawn) gave an inhibition of -16.4%.
COc1ccc(NC(=O)CSc2nnc3ccc(-c4cccnc4)nn23)cc1OC showed an inhibition of -19.3%.
In the case of COC(=O)c1ccc(C(=O)NC(=S)Nc2ccc3nc(SC)sc3c2)cc1, the inhibition is reported as -0.55%.
Work on NS(=O)(=O)c1cccc(NC(=O)COC(=O)COc2ccc3ccccc3c2)c1 yielded an inhibition of -0.29%.
O=C(N/N=C/c1cccs1)c1ccc2c(c1)OCO2 showed an inhibition of 8.44%.
In the case of CC(=O)c1ccc(N=Nc2ccc(N(C)C)cc2)cc1, the inhibition is reported as 13%.
With Nc1n[nH]c(N)c1N=Nc1cccc(F)c1 the inhibition was 1.03%.
In the case of CN(C)c1ccc2c(c1)OC(N)=C(C#N)C2c1cccc(F)c1 (stereo not drawn), the inhibition is reported as -65.2%.
Work on CN(C)c1ccc(N=Nc2ccc(C(=O)O)cc2)cc1 yielded an inhibition of -2.64%.
In the case of Cc1c(Cl)c(C(F)(F)F)nn1CC(=O)NN, the inhibition is reported as 3.69%.
Work on O=C(NCc1ccccn1)/C(=C/c1ccco1)NC(=O)c1ccccc1 yielded an inhibition of 1.38%.
In the case of CCOC(=O)N1CCN(C(=O)c2sc3nc(-c4ccc(F)cc4)cn3c2C)CC1, the inhibition is reported as -1.44%.
O=C(Cc1ccccc1)Nn1c(-c2ccccc2F)nc2ccccc2c1=O showed an inhibition of -1.28%.
For CC1(O)CC2CC1C(C(=O)O)C2C(=O)O (stereo not drawn), the inhibition was -2.28%.
CCn1cc([N+](=O)[O-])c(C(=O)N2CCCc3ccccc32)n1 showed an inhibition of 4.06%.
In the case of COc1ccc(F)cc1S(=O)(=O)n1cnc2ccccc21, the inhibition is reported as 2.94%.
In the case of CCOc1ccc(OCCCC(=O)O)cc1, the inhibition is reported as -12.4%.
Work on COC(=O)c1ccc(N2CCN(C)CC2)c(NC(=O)c2ccc(-c3ccc(Cl)cc3)o2)c1 yielded an inhibition of -4.26%.
Work on CN1CCN(c2ccc(NC(=O)c3ccc(-c4ccc(Cl)cc4)o3)cc2)CC1 yielded an inhibition of 6.66%.
Work on N#C/C(=C\c1ccc(OCc2ccccc2)cc1)C(N)=O yielded an inhibition of 4.02%.
For CCn1c(=O)n(CC)c2cc(N3CCCC3)c(NC(=O)c3cc(Cl)ccc3OC)cc21, the inhibition was 12.7%.
CN1CCN(/N=C/c2cccc(Cl)c2Cl)CC1 gave an inhibition of 3.86%.
Molecule CN1CCN(/N=C/c2ccc(-c3ccccc3)cc2)CC1 has an inhibition of 10.8%.
For Cc1ccc(C)c(OCCSc2nnc(C)c(=O)[nH]2)c1, the inhibition was -14.8%.
For Cc1ccc(S(=O)(=O)N2CCCC(C(=O)N3CCC4(CC3)OCCO4)C2)cc1 (stereo not drawn), the inhibition was 2.04%.
Molecule COc1ccc(S(=O)(=O)N(CCC(=O)O)Cc2ccccc2)cc1 has an inhibition of -3.39%.
Molecule O=C(N/N=C/c1cc2c(cc1Br)OCO2)c1cccnc1 has an inhibition of 3.42%.
With O=C(N/N=C/c1cc(Br)c(O)c(Br)c1)c1cccnc1 the inhibition was -2.33%.
With O=C(N/N=C/c1cc(Br)c(Br)o1)c1cccnc1 the inhibition was 4.32%.
With COc1cc(/C=N/NC(=O)c2cccnc2)cc(Br)c1O the inhibition was 3.86%.
Molecule Cc1ccc(N(CC(=O)NCc2ccccn2)S(=O)(=O)c2ccccc2)cc1Cl has an inhibition of -3.75%.
In the case of Cc1ccc(NC(=O)CCN2C(=O)CSC2=O)cc1, the inhibition is reported as -13.2%.
For CCCCN1C(=O)/C(=C2/Sc3ccc(OC)cc3N2CC)SC1=S, the inhibition was -6.84%.
Molecule COc1cc2c3c(c1)-c1c(sn(-c4cc(OC)ccc4OC)c1=S)C(C)(C)N3C(=O)C2=O has an inhibition of 7.42%.
In the case of COc1ccc2c(c1)-c1c(sn(-c3ccccc3)c1=S)C(C)(C)N2, the inhibition is reported as 0.13%.
Molecule COc1ccc(N2CCN(C(=O)c3ccc(Cl)c(S(=O)(=O)N4CCOCC4)c3)CC2)cc1 has an inhibition of -0.24%.
With CN(C)c1c(-c2ccccc2)cc(-c2ccccc2)[nH]c1=O the inhibition was -13.7%.
For O=C(O)c1cccc(N2C(=O)/C(=C/c3ccc([N+](=O)[O-])cc3)C=C2c2ccccc2)c1, the inhibition was 15.9%.
O=C1/C(=C/c2ccc([N+](=O)[O-])cc2)C=C(c2ccccc2)N1c1ccccc1 gave an inhibition of 16.3%.
Molecule CSCCC(NC(=O)c1ccccc1)C(=O)N1CCN(C(=O)c2ccccc2)CC1 (stereo not drawn) has an inhibition of -5.85%.

From PubChem BioAssay AID504329 (Southern Research Specialized Biocontainment Screening …, 2011)
